Test results as given in PubChem BioAssay (Tox21).
Values joined by “and” are separate entries in the source; they are usually repeats but may differ in a detail not shown here. Equal values may be shown once. Results filed as inconclusive are left out. The source holds several records for some structures; these can differ, active in one and inactive in another. Active and inactive are the calls of the source. Unless noted, calls follow the shape of the dose curve; as a rule, active = well fitted curve in the direction sought with a large enough effect in the repeat runs; inconclusive = weak or mixed curves; inactive = no such curve, though single readings can be large; an effect the other way counts as inactive or inconclusive.

Columns and labels:
[1] = qHTS assay to identify small molecule antagonists of the glucocorticoid receptor (GR) signaling pathway - cell viability counter screen (AID 720693); also: nearly all actives have a fitted effect of over 55% in size; also: potency is read from the fitted curve at half-maximal effect
[2] = qHTS assay for identifying genotoxic compounds that show differential cytotoxicity against isogenic chicken DT40 cell lines with known DNA damage response pathways - wild type cell line (AID 743012); also: nearly all actives have a fitted effect of over 60% in size; also: potency is read from the fitted curve at half-maximal effect
Summary of the method: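 Viability of DNA repair-proficient chicken DT40 cells was assessed by CellTiter-Glo luminescence following 40 h compound exposure at 37 C/5% CO2.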

[3] = qHTS assay for identifying genotoxic compounds that show differential cytotoxicity against isogenic chicken DT40 cell lines with known DNA damage response pathways - Rev3 mutant cell line (AID 743014); also: nearly all actives have a fitted effect of over 55% in size; also: potency is read from the fitted curve at half-maximal effect
[4] = qHTS assay for identifying genotoxic compounds that show differential cytotoxicity against isogenic chicken DT40 cell lines with known DNA damage response pathways - Rad54/Ku70 mutant cell line (AID 743015); also: nearly all actives have a fitted effect of over 60% in size; also: potency is read from the fitted curve at half-maximal effect
[5] = qHTS assay to identify small molecule antagonists of the androgen receptor (AR) signaling pathway - cell viability counter screen (AID 743033; also: nearly all actives have a fitted effect of over 45% in size; also: potency is read from the fitted curve at half-maximal effect)
[6] = qHTS assay to identify small molecule antagonists of the androgen receptor (AR) signaling pathway using the MDA cell line - cell viability counter screen (AID 743041; also: nearly all actives have a fitted effect of over 45% in size; also: potency is read from the fitted curve at half-maximal effect)
Summary of the method: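 Using the breast carcinoma line MDA-kb2 AR-luc, test chemicals were co-incubated with R1881 for 16 h; CellTiter-Fluor reagent, added at 15.5 h, provided a fluorescence measure of live cells.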

[7] = target: Androgen receptor (Homo sapiens) (UniProt P10275); assay: qHTS assay to identify small molecule antagonists of the androgen receptor (AR) signaling pathway (AID 743035; active = well fitted inhibition curve with a large enough effect in the signal ratio in the repeat runs, not every such curve was filed as active; the % refers to the signal ratio; also: potency is read from the fitted curve at half-maximal effect)
Summary of the method: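 Reporter HEK293 cells were exposed to compounds and R1881 overnight (16 h, 37C); beta-lactamase activity was then quantified by FRET fluorescence.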

[8] = target: Androgen receptor (Homo sapiens) (UniProt P10275); assay: qHTS assay to identify small molecule agonists of the androgen receptor (AR) signaling pathway using the MDA cell line (AID 743040; also: nearly all actives have a fitted effect of over 20% in size)
Summary of the method: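 Stable MMTV-luciferase reporter in MDA-kb2 cells; note the promoter carries GR as well as AR response elements. 16 h compound treatment, 37C, 0% CO2; ONE-Glo luminescence endpoint.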

[9] = target: Androgen receptor (Homo sapiens) (UniProt P10275); assay: qHTS assay to identify small molecule antagonists of the androgen receptor (AR) signaling pathway using the MDA cell line (AID 743042; also: nearly all actives have a fitted effect of over 55% in size; also: potency is read from the fitted curve at half-maximal effect)
Summary of the method: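 Antagonist mode: compounds plus R1881 agonist added to MDA-kb2 AR-luc cells, incubated 16 h at 37C. Luciferase reporter luminescence quantified, with multiplexed CellTiter-Fluor readout for cell viability.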

[10] = target: Androgen receptor (Homo sapiens) (UniProt P10275); assay: qHTS assay to identify small molecule agonists of the androgen receptor (AR) signaling pathway (AID 743036; active = well fitted activation curve with a large enough effect in the signal ratio in the repeat runs, with a control signal flat, not every such curve was filed as active; the % refers to the signal ratio)
Summary of the method: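 Activation was read as beta-lactamase FRET signal from LiveBLAzer B/G substrate, added for 2 h at room temperature. Before that, GeneBLAzer AR-UAS-bla GripTite (HEK293) cells had 16 h compound exposure at 37C.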

Measured: Potency

Sequence of Androgen receptor (Homo sapiens) (P10275 whole entry, looked up): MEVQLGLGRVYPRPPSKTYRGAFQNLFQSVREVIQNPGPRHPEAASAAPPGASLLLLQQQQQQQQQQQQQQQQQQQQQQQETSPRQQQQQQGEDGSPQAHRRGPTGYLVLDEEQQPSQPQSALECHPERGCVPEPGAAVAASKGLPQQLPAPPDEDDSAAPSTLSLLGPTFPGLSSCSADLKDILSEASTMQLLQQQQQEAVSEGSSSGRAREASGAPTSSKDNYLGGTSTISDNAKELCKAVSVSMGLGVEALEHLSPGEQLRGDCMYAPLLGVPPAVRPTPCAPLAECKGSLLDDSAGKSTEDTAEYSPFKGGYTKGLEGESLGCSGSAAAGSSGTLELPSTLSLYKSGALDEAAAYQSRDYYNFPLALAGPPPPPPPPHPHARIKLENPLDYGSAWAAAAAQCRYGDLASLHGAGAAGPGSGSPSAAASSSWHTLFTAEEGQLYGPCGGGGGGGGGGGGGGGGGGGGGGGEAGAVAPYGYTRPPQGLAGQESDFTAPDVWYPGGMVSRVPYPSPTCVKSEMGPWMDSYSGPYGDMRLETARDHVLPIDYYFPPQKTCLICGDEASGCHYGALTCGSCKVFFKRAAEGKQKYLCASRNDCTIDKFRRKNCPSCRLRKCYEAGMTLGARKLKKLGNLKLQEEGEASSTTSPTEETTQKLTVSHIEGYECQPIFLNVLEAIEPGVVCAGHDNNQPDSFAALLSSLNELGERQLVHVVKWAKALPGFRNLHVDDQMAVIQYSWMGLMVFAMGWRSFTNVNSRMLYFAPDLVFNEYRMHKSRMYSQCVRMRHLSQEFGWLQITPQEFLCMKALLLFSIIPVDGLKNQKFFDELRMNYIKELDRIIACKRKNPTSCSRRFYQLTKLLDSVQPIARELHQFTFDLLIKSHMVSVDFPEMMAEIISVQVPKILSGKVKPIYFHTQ

CC(C)(C)c1cc(C(C)(C)C)c(O)c(C(C)(C)C)c1
inactive: [1] | [2] | [3] | [4] | [5] | [6]

c1cnc2cc3c(cc2n1)C1CNCC3C1
inactive: [1] | [2] | [3] | [4] | [6]

O=C1CC2(CCCC2)CC(=O)N1CCCCN1CCN(c2ncccn2)CC1
inactive: [1] | [6]
active: [2] 21.1 µM and 13.7 µM | [3] 7.7 µM | [4] 21.1 µM and 15.4 µM
inactive and 21.9 µM (active): [5]

Cc1cccc(O)c1C
inactive: [1] | [2] | [3] | [4] | [5] | [6]

COc1ccc(COC(C)=O)cc1
inactive: [1] | [2] | [3] | [4] | [5] | [6]

O=C(O)c1cc(Cl)cc(Cl)c1
inactive: [1] | [2] | [3] | [4] | [5] | [6]

CC(=O)CC(C)=O
inactive: [1] | [2] | [3] | [4] | [5] | [6]

C=CC(=O)OCCCCCCCC
inactive: [1] | [2] | [3] | [4] | [5] | [6]

CCC[C@H](N[C@@H](C)C(=O)N1[C@H](C(=O)O)C[C@@H]2CCCC[C@@H]21)C(=O)OCC
inactive: [1] | [2] | [3] | [4] | [5] | [6]

CC(=O)N[C@@H](CS)C(=O)O
inactive: [1] | [2] | [3] | [4] | [5] | [6]

CC(=O)C1=C(C)[C@@H]2C[C@@]3(C1)[C@H](C)CC[C@H]3C2(C)C
inactive: [1] | [2] | [3] | [4] | [5] | [6]

NCCO
inactive: [1] | [2] | [4] | [5] | [6]
inactive and 68.6 µM (active): [3]

C/C=C/c1ccc(OCC)c(O)c1
inactive: [1] | [2] | [3] | [4] | [5] | [6]

CC[C@]1(O)C[C@@H]2CN(CCc3c([nH]c4ccccc34)[C@@](C(=O)OC)(c3cc4c(cc3OC)N(C)[C@H]3[C@@](O)(C(=O)OC)[C@H](OC(C)=O)[C@]5(CC)C=CCN6CC[C@]43[C@@H]65)C2)C1
active: [2] 53.1 nM and 29.8 nM | [3] 53.1 nM and 29.8 nM | [4] 75 nM and 53.1 nM
inactive: [1] | [6]

CCN1CCCC1CNC(=O)c1cc(S(=O)(=O)CC)c(N)cc1OC (stereo not drawn)
inactive: [1] | [2] | [3] | [4] | [5] | [6]

CN(C)c1ccc(C(=C2C=CC(=[N+](C)C)C=C2)c2ccccc2)cc1
active: [1] 195 nM | [2] 1.06 µM and 13.7 nM | [3] 1.19 µM and 7.7 nM | [5] 155 nM

c1ccc2n[nH]nc2c1
inactive: [1] | [2] | [4] | [5] | [6]
inactive and 61.1 µM (active): [3]

Cc1cccc2n[nH]nc12
inactive: [1] | [2] | [3] | [4] | [5] | [6]

CCCCC(CC)COC(=O)CC(C(=O)OCC(CC)CCCC)S(=O)(=O)O (stereo not drawn)
inactive: [1] | [2] | [3] | [5] | [6]
inactive and 43.3 µM (active): [4]

CC(=O)OCCOCCOCCOC(C)=O
inactive: [1] | [2] | [3] | [4] | [5] | [6]

CCCN[C@H]1CCc2nc(N)sc2C1
inactive: [1] | [2] | [3] | [4] | [5] | [6]

CCn1cc(C(=O)O)c(=O)c2cc(F)c(N3CCNC(C)C3)c(F)c21 (stereo not drawn)
inactive: [1] | [3] | [4] | [5] | [6]
active: [2] 26.6 µM

COc1nc(C)nc(Cl)c1NC1=NCCN1
inactive: [1] | [2] | [3] | [4] | [5] | [6]

c1ccc2c(c1)-c1cccc3c1c-2cc1ccccc13
inactive: [1] | [2] | [3] | [4] | [5] | [6]

CC(C)(C)c1ccccc1
inactive: [1] | [2] | [3] | [5]

CCOC(=O)C(C)C(C)=O (stereo not drawn)
inactive: [1] | [2] | [3] | [4] | [5] | [6]

Clc1ccc2c(c1)C(N1CCNCC1)=Nc1ccccc1O2
active: [2] 26.6 µM and 7.7 µM | [3] 29.8 µM and 9.69 µM | [4] 26.6 µM and 10.9 µM
inactive: [1] | [5] | [6]

CNCCC(Oc1ccc(C(F)(F)F)cc1)c1ccccc1 (stereo not drawn)
inactive: [1]
active: [2] 5.31 µM and 9.56 µM | [3] 6.68 µM and 6.03 µM | [4] 6.68 µM and 8.52 µM | [5] 48400 nM | [6] 27.8 µM and 53.8 µM

Cc1cc(C(C)(C)C)c(O)c(C(C)(C)C)c1
inactive: [1] | [2] | [5] | [6]
inactive and 30.6 µM (active): [3]
inactive and 27.3 µM (active): [4]

CCC(C)(C)C(=O)O[C@H]1C[C@@H](C)C=C2C=C[C@H](C)[C@H](CC[C@@H]3C[C@@H](O)CC(=O)O3)[C@H]21
active: [2] 2.17 µM | [3] 0.154 µM | [4] 1.09 µM
inactive: [1] | [5] | [6]

CC(=O)O[C@]1(C(C)=O)CC[C@H]2[C@@H]3C[C@H](C)C4=CC(=O)CC[C@]4(C)[C@H]3CC[C@@]21C
inactive: [1] | [6]
active: [2] 5.31 µM | [3] 3.76 µM and 4.85 µM | [4] 8.41 µM and 21.7 µM

CO[Si](OC)(OC)c1ccccc1
inactive: [1] | [2] | [3] | [4] | [5] | [6]

Oc1c(Cl)cc(Cl)c(Cl)c1Cc1c(O)c(Cl)cc(Cl)c1Cl
active: [1] 1.69 µM and 21.8 µM and 19.5 µM | [2] 5.96 µM and 3.05 µM and 4.33 µM | [3] 5.96 µM and 3.05 µM and 3.86 µM | [5] 9.52 µM and 1.54 µM and 1.74 µM | [7] 10.7 µM and 1.74 µM | [6] 13.3 µM and 17.2 µM and 19.3 µM | [9] 13.3 µM and 2.16 µM and 5.45 µM
inactive: [8]

COc1cc(C(=S)N2CCOCC2)ccc1O
inactive: [1] | [2] | [3] | [5] | [8] | [6] | [9]

CNC1(C)C2CCC(C2)C1(C)C (stereo not drawn)
inactive: [1] | [2] | [3] | [5] | [6]

CC(COc1ccccc1)N(CCCl)Cc1ccccc1 (stereo not drawn)
active: [2] 21.1 µM and 27.3 µM | [3] 13.3 µM and 34.7 µM and 5.45 µM
inactive: [1] | [5] | [6]

NCCCCCC(=O)O
inactive: [1] | [2] | [4] | [5]

Cc1cc(C2(c3cc(C)c(O)cc3C)OS(=O)(=O)c3ccccc32)c(C)cc1O
inactive: [1] | [2] | [3] | [5]
active: [6] 30.6 µM

COC(=O)[C@H]1[C@H]2C[C@@H]3c4[nH]c5cc(OC)ccc5c4CCN3C[C@H]2C[C@@H](OC(=O)c2cc(OC)c(OC)c(OC)c2)[C@@H]1OC
inactive: [1] | [6]
inactive and 21.8 µM (active): [5]
active: [2] 13.3 µM and 17.7 µM | [3] 18.8 µM and 25 µM

CN1C(=O)c2ccc([N+](=O)[O-])cc2C1=O
inactive: [1] | [2] | [3] | [5] | [7] | [10] | [8] | [9]

OCCOCCN1CCN(C(c2ccccc2)c2ccc(Cl)cc2)CC1 (stereo not drawn)
active: [2] 38.1 µM | [3] 21.4 µM
inactive: [1] | [5] | [6]

CC(C)CCOCc1ccccc1
inactive: [1] | [2] | [3] | [5] | [7] | [10] | [8] | [6] | [9]

COC(=O)/C=C/c1ccccc1
inactive: [1] | [2] | [5]

NC12CC3CC(CC(C3)C1)C2
inactive: [1] | [2] | [4] | [5]

c1ccc2c(c1)CCCC2C1=NCCN1 (stereo not drawn)
inactive: [1] | [2] | [3] | [5] | [6]

O=C(OCc1ccccc1)c1ccc(O)cc1
inactive: [1] | [2] | [3] | [5] | [6]
